Test results published in PubChem BioAssay AID504845 (National Center for Advancing Translational Sciences (NCATS), 2011).
Where “and” joins values, the source holds several entries; their conditions need not be identical. Equal entries are not always repeated. Screen size: about 390,000 compounds; about 150 (0.038%) were called active. A call without a number means that no potency is given here. Roughly 3% stayed inconclusive and do not appear here. Calls follow the shape of the dose curve; as a rule, active = well fitted inhibition curve with a large enough effect; inconclusive = small, poorly fitted or top-dose-only effect; inactive = no such curve, though single readings can be large or run the other way. This excerpt belongs to a sample that is enriched for actives. Some compounds were tested as several samples or in several runs, with calls that do not always agree.

Biological target: Regulator of G-protein signaling 4 (Homo sapiens) (UniProt P49798)
Sequence (P49798 whole entry, looked up): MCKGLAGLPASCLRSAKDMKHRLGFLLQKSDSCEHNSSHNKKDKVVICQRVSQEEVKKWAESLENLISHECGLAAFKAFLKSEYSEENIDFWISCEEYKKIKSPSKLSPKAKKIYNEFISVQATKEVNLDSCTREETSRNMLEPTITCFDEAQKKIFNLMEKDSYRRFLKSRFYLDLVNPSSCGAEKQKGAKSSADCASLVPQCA
Assay: Inhibitors of Regulator of G Protein Signaling (RGS) 4: qHTS; also: nearly all actives have a fitted effect of over 75% in size
Settings: Transcreener GDP fluorescence polarization, RGS4-accelerated GTP hydrolysis; series mostly up to 56.9 µM
Source text: G-protein-coupled receptors (GPCRs) are well-established targets for drug discovery and development. Members of the "regulator of G-protein signaling" (RGS)-protein superfamily have recently emerged as critical modulators of specific GPCR signaling pathways. […] Combining specific RGS domain inhibitors with existing GPCR agonists should potentiate cellular responses and could also increase the specificity of action of existing therapeutics. Small molecule modulators of RGS domain activity should also have clinical utility in inhibiting or potentiating the actions of endogenous GPCR agonists. In particular, the diversity of RGS proteins with highly localized and dynamically regulated distributions in the human brain makes this family of proteins attractive targets for pharmacotherapy of central nervous system (CNS) disorders such as Parkinson's disease, schizophrenia, and anxiety.
This assay was used to screen the NIH Molecular Libraries Small Molecule Repository (MLSMR) in order to identify a small molecule that inhibits RGS4.
NIH Chemical Genomics Center [NCGC]
NIH Molecular Libraries Probe Centers Network [MLPCN]
Assay Submitter (PI): David Siderovski, University of North Carolina Chapel Hill (School of Medicine)
Two microliters of 500nM (2x working concentration) is dispensed into black medium-binding solid-bottom Kalypsys plates. Then with the Kalypsys pintool 23nl of control and compounds are transferred; the control compound is […] CCG-4986 (working concentration). […] An initial fluorescent polarization read (620 nm/688 nm) is performed on the Envision before the plate is incubated for 90 minutes at 30 deg C at a relative humidity of 80%. The plate is once more centrifuged at 1000 RPM for 15 seconds and another Envision fluorescent polarization (620 nm/688 nm) read is carried out.
Potency is read from the fitted curve at half-maximal effect.

SMILES | Potency
CCCN(C/C=C/I)C1CCc2ccc(O)cc2C1 (stereo not drawn) | inactive
CC(=O)OC1C([N+]2(C)CCCCC2)C[C@H]2C3CC[C@H]4C[C@H](OC(C)=O)C([N+]5(C)CCCCC5)CC4(C)C3CCC12C (stereo partly drawn) | inactive
CC(=O)c1c(O)c(C)c(O)c(Cc2c(O)c3c(c(C(=O)/C=C/c4ccccc4)c2O)OC(C)(C)C=C3)c1O | inactive and 10.6 µM (active)
